According to PubChem BioAssay AID1159580 (chemical genetic matrix, 2015):
Where “and” joins values, the source holds several entries; their conditions need not be identical. Identical values can stand only once. About 2,000 (36%) of roughly 5,500 compounds were called active. About 18% were inconclusive and are not listed. Cut-off read from the data, not from the text of the source: active = normalized growth mostly below about 0.91 (no sharp cut-off); inconclusive = no clear call, values can overlap the other calls; inactive = mostly above about 0.92. The list shows a part of the results.

Experiment: chemical genetic growth profiling, strain panel (AID 1159580);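 note: tested at 20 µM; growth read once vehicle control cultures reached saturation at 30 °C; 1 = growth at the plate median or of vehicle wells; lower values mean less growth of the strain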
Conditions: S. cerevisiae deletion strains, growth OD

Measured: normalized growth

CO/N=C(\C(=O)N[C@@H]1C(=O)N2C(C(=O)O)=C(COC(C)=O)CS[C@H]12)c1csc(N)n1
inactive: locus YAL021C, strain ccr4, stronger effect = lower value 0.961 | locus YAL026C, strain drs2, stronger effect = lower value 0.983 | locus YAL030W, strain snc1, stronger effect = lower value 0.983 | locus YBL061C, strain skt5, stronger effect = lower value 0.993 | locus YBR009C, strain hhf1, stronger effect = lower value 0.973 | locus YBR021W, strain FUR4, stronger effect = lower value 1 | locus YBR023C, strain chs3, stronger effect = lower value 1.02 | locus YBR171W, strain sec66, stronger effect = lower value 0.993 | locus YBR229C, strain ROT2, stronger effect = lower value 0.954 | locus YBR231C, strain swc5, stronger effect = lower value 0.975 | locus YBR279W, strain paf1, stronger effect = lower value 1 | locus YCL011C, strain gbp2, stronger effect = lower value 0.954 | locus YCL016C, strain dcc1, stronger effect = lower value 0.961 | locus YCL029C, strain bik1, stronger effect = lower value 0.998 | locus YCL061C, strain MRC1, stronger effect = lower value 0.964 | locus YCL069W, strain vba3, stronger effect = lower value 0.995 | locus YCR088W, strain abp1, stronger effect = lower value 0.985 | locus YDL005C, strain med2, stronger effect = lower value 0.992 | locus YDL035C, strain GPR1, stronger effect = lower value 0.959 | locus YDL040C, strain nat1, stronger effect = lower value 0.989 | locus YDL074C, strain BRE1, stronger effect = lower value 1.02 | locus YDL101C, strain DUN1, stronger effect = lower value 0.99 | locus YDL185W, strain tfp1, stronger effect = lower value 0.965 | locus YDL192W, strain arf1, stronger effect = lower value 0.982 | locus YDR001C, strain nth1, stronger effect = lower value 0.976 | locus YDR069C, strain doa4, stronger effect = lower value 0.996 | locus YDR101C, strain arx1, stronger effect = lower value 0.975 | locus YDR137W, strain rgp1, stronger effect = lower value 0.938 | locus YDR159W, strain sac3, stronger effect = lower value 0.985 | locus YDR162C, strain NBP2, stronger effect = lower value 0.954 | locus YDR195W, strain ref2 0.989 | locus YDR297W, strain sur2, stronger effect = lower value 0.986 | locus YDR318W, strain mcm21, stronger effect = lower value 0.996 | locus YDR334W, strain swr1, stronger effect = lower value 0.976 | locus YDR335W, strain msn5, stronger effect = lower value 0.992 | locus YDR388W, stronger effect = lower value 0.992 | locus YDR392W, strain spt3, stronger effect = lower value 0.896 | locus YDR502C, strain sam2, stronger effect = lower value 1 | locus YEL003W, strain gim4, stronger effect = lower value 1.02 | locus YEL037C, strain rad23, stronger effect = lower value 0.991 | locus YEL061C, strain CIN8 (second series), stronger effect = lower value 0.989 | locus YEL061C, strain CIN8, stronger effect = lower value 0.995 | locus YER015W, strain faa2, stronger effect = lower value 0.979 | locus YER016W, strain bim1, stronger effect = lower value 0.99 | locus YER110C, stronger effect = lower value 0.992 | locus YER111C, strain swi4, stronger effect = lower value 1 | locus YER155C, strain BEM2 (second series), stronger effect = lower value 0.965 | locus YER155C, strain BEM2, stronger effect = lower value 1 | locus YER167W, strain BCK2, stronger effect = lower value 1.02 | locus YFR010W, strain ubp6, stronger effect = lower value 0.97 | locus YGL078C, strain dbp3, stronger effect = lower value 0.998 | locus YGL086W, strain mad1, stronger effect = lower value 0.984 | locus YGL167C, strain pmr1, stronger effect = lower value 1.01 | locus YGL173C, strain kem1, stronger effect = lower value 1.01 | locus YGL227W, strain vid30, stronger effect = lower value 0.993 | locus YGL240W, strain doc1, stronger effect = lower value 0.996 | locus YGL248W, strain PDE1, stronger effect = lower value 1.02 | locus YGL253W, strain hxk2, stronger effect = lower value 1 | locus YGR135W, strain pre9, stronger effect = lower value 1.05 | locus YGR229C, strain SMI1, stronger effect = lower value 0.979 | locus YGR252W, strain gcn5, stronger effect = lower value 1.05 | locus YHR013C, strain ard1, stronger effect = lower value 0.94 | locus YHR027C, strain rpn1, stronger effect = lower value 0.987 | locus YHR030C, strain SLT2, stronger effect = lower value 0.988 and 1.01 | locus YHR079C, strain IRE1 (second series), stronger effect = lower value 0.998 | locus YHR079C, strain IRE1, stronger effect = lower value 0.992 | locus YHR094C, strain hxt1, stronger effect = lower value 0.994 | locus YHR129C, strain ARP1, stronger effect = lower value 0.99 | locus YHR142W, strain chs7, stronger effect = lower value 0.993 | locus YHR200W, strain rpn10, stronger effect = lower value 0.981 | locus YIL066C, strain RNR3, stronger effect = lower value 0.976 | locus YIL073C, strain SPO22, stronger effect = lower value 1.06 | locus YIL125W, strain kgd1, stronger effect = lower value 0.986 | locus YIR030C, strain dcg1, stronger effect = lower value 0.996 | locus YJL092W, strain hpr5, stronger effect = lower value 0.974 | locus YJL095W, strain BCK1 (second series), stronger effect = lower value 0.97 | locus YJL095W, strain BCK1, stronger effect = lower value 1.06 and 0.972 | locus YJL115W, strain asf1, stronger effect = lower value 0.968 | locus YJL129C, strain trk1, stronger effect = lower value 0.989 | locus YJL134W, strain LCB3, stronger effect = lower value 0.989 | locus YJL154C, strain vps35, stronger effect = lower value 0.968 | locus YJL164C, strain tpk1, stronger effect = lower value 0.975 | locus YJL166W, strain qcr8, stronger effect = lower value 1.01 | locus YJL168C, strain set2, stronger effect = lower value 0.991 | locus YJL187C, strain SWE1 (second series), stronger effect = lower value 1.01 | locus YJL187C, strain SWE1, stronger effect = lower value 0.984 | locus YJR043C, strain POL32, stronger effect = lower value 0.958 | locus YJR066W, strain TOR1, stronger effect = lower value 0.983 | locus YKL009W, strain mrt4, stronger effect = lower value 1.03 | locus YKL068W, stronger effect = lower value 0.986 | locus YKL085W, strain MDH1 (second series), stronger effect = lower value 0.994 | locus YKL085W, strain MDH1, stronger effect = lower value 0.994 | locus YKL160W, strain elf1, stronger effect = lower value 1.02 | locus YKL190W, strain CNB1, stronger effect = lower value 1 | locus YKR001C, strain vps1, stronger effect = lower value 0.992 | locus YKR026C, strain gcn3, stronger effect = lower value 0.964 | locus YKR091W, strain srl3, stronger effect = lower value 0.962 | locus YLL001W, strain dnm1, stronger effect = lower value 1.01 | locus YLL026W, stronger effect = lower value 0.996 | locus YLL041C, strain sdh2, stronger effect = lower value 1 | locus YLR027C, strain aat2, stronger effect = lower value 0.977 | locus YLR039C, strain RIC1, stronger effect = lower value 0.993 | locus YLR058C, strain SHM2, stronger effect = lower value 0.986 | locus YLR102C, strain apc9, stronger effect = lower value 0.997 | locus YLR113W, strain HOG1, stronger effect = lower value 0.99 | locus YLR221C, strain rsa3, stronger effect = lower value 1 | locus YLR258W, strain gsy2, stronger effect = lower value 0.974 | locus YLR262C, strain YPT6 (second series), stronger effect = lower value 1 | locus YLR262C, strain YPT6, stronger effect = lower value 0.954 | locus YLR268W, strain sec22, stronger effect = lower value 0.973 | locus YLR320W, strain mms22, stronger effect = lower value 0.96 | locus YLR330W, strain CHS5, stronger effect = lower value 0.988 | locus YLR342W, strain FKS1 (second series), stronger effect = lower value 0.995 | locus YLR342W, strain FKS1, stronger effect = lower value 0.994 | locus YLR357W, strain rsc2, stronger effect = lower value 1.03 | locus YLR370C, strain arc18, stronger effect = lower value 0.994 | locus YLR371W, strain rom2, stronger effect = lower value 0.994 | locus YLR384C, strain iki3, stronger effect = lower value 0.983 | locus YLR418C, strain cdc73, stronger effect = lower value 1.01 | locus YML016C, strain PPZ1, stronger effect = lower value 0.993 | locus YML032C, strain rad52, stronger effect = lower value 0.993 | locus YML120C, strain ndi1, stronger effect = lower value 0.989 | locus YML124C, strain tub3, stronger effect = lower value 0.993 | locus YMR058W, strain fet3, stronger effect = lower value 0.99 | locus YMR078C, strain ctf18, stronger effect = lower value 0.98 | locus YMR125W, strain sto1, stronger effect = lower value 1.02 | locus YMR129W, stronger effect = lower value 0.968 | locus YMR205C, strain PFK2, stronger effect = lower value 1 | locus YMR223W, strain ubp8, stronger effect = lower value 1.03 | locus YMR231W, strain pep5, stronger effect = lower value 0.999 | locus YMR307W, strain GAS1, stronger effect = lower value 1 | locus YNL067W, strain RPL9B, stronger effect = lower value 1.01 | locus YNL071W, strain lat1, stronger effect = lower value 0.989 | locus YNL128W, strain TEP1, stronger effect = lower value 0.996 | locus YNL183C, strain NPR1, stronger effect = lower value 0.91 | locus YNL209W, strain ssb2, stronger effect = lower value 0.99 | locus YNL233W, strain BNI4, stronger effect = lower value 1.03 | locus YNL248C, strain rpa49, stronger effect = lower value 0.977 | locus YNL250W, strain rad50, stronger effect = lower value 1.01 | locus YNL271C, strain bni1, stronger effect = lower value 1.01 | locus YNL298W, strain CLA4, stronger effect = lower value 0.989 | locus YNL307C, strain MCK1, stronger effect = lower value 0.994 | locus YNL322C, strain KRE1 (second series), stronger effect = lower value 0.971 | locus YNL322C, strain KRE1, stronger effect = lower value 1 | locus YNR049C, strain mso1, stronger effect = lower value 0.981 | locus YNR052C, strain pop2, stronger effect = lower value 0.992 | locus YOL006C, strain TOP1, stronger effect = lower value 1.15 | locus YOL012C, strain htz1 0.969 | locus YOL147C, strain pex11, stronger effect = lower value 1 | locus YOR001W, strain rrp6, stronger effect = lower value 1.01 | locus YOR061W, strain CKA2, stronger effect = lower value 0.976 | locus YOR069W, strain VPS5, stronger effect = lower value 0.988 | locus YOR070C, strain gyp1, stronger effect = lower value 0.995 | locus YOR080W, strain dia2, stronger effect = lower value 0.992 | locus YOR083W, strain WHI5, stronger effect = lower value 1.02 | locus YOR106W, strain vam3, stronger effect = lower value 0.997 | locus YOR136W, strain idh2, stronger effect = lower value 0.984 | locus YOR144C, strain elg1, stronger effect = lower value 0.99 | locus YOR184W, strain ser1, stronger effect = lower value 0.986 | locus YOR231W, strain MKK1, stronger effect = lower value 0.971 | locus YOR265W, strain rbl2, stronger effect = lower value 0.99 | locus YOR270C, strain vph1, stronger effect = lower value 1.05 | locus YOR290C, strain snf2, stronger effect = lower value 0.946 | locus YOR316C, strain cot1, stronger effect = lower value 0.984 | locus YPL051W, strain arl3, stronger effect = lower value 1.01 | locus YPL055C, strain LGE1, stronger effect = lower value 1.01 | locus YPL078C, strain atp4, stronger effect = lower value 0.968 | locus YPL106C, strain sse1, stronger effect = lower value 0.963 | locus YPL240C, strain hsp82, stronger effect = lower value 1.01 | locus YPL256C, strain CLN2, stronger effect = lower value 1 | locus YPR119W, strain clb2, stronger effect = lower value 0.991 | locus YPR141C, strain kar3, stronger effect = lower value 0.992 | locus YPR163C, strain tif3, stronger effect = lower value 0.988 | locus YPR167C, strain met16, stronger effect = lower value 0.998 | strain wtn01, stronger effect = lower value 0.999
